HCV inhibitor – blocks hepatitis C virus; Huh7.5.1 HCVcc-Cre infection, luciferase reporter, 44 h; Potency, µM (highest dose often 41.8 µM), without a hit: top-dose activity change, negative = inhibition, hits mostly inhibitors; 340,000 tested, 3.4% active
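Luciferase read-out (15 sec integration) after a 15 min room-temperature substrate step quantifies HCVcc-Cre infection. Cells, 1,000 per well, had compound added 4 h post-plating, then virus at ~0.5 moi, and were cultured 44 h.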
Pf growth 48h – inhibits P. falciparum growth in the first generation, 48 h; P. falciparum luciferase growth in erythrocytes, 48 h; Potency, µM (series often up to 28.7 µM), inactives show at the highest dose activity change, negative = inhibition, most hits filed as inhibitors; 310,000 tested, 5.9% active
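First compound was added to culture medium, then infected red cells at 0.1% parasitemia and 2% hematocrit (final). After incubation at 37 C under 5% CO2, luciferase detection reagent was dispensed and light output recorded.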
AmpC inh no detg – inhibitors of E. coli AmpC beta-lactamase without detergent. P00811. AmpC nitrocefin hydrolysis, absorbance 480 nm, 0.0001% Triton. Potency, µM (titrated, usually from 57.1 µM), for inactives: at the top dose activity change, negative = inhibition, most hits filed as inhibitors. 330,000 tested, 0.52% active;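 also: plate controls were no compound for no effect and no enzyme for full effect; nearly all actives have a fitted effect of over 20% in size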
Target sequence (P00811 whole entry, looked up): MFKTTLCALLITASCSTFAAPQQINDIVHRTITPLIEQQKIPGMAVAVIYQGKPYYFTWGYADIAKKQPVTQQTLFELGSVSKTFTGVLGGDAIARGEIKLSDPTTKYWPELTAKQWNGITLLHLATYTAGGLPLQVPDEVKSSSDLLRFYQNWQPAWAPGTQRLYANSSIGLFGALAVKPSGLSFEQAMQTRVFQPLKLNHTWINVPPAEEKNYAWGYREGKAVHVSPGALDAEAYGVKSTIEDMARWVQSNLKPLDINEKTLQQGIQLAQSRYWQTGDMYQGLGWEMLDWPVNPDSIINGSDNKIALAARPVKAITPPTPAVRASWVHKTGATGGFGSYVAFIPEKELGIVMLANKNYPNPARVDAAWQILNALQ
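AmpC (5.3 nM in the dispensed reagent) in 20 mM phosphate pH 7.0 with 0.01% (detergent screen) or 0.0001% Triton X-100 was preincubated with compounds for 15 min at room temperature. Nitrocefin was then added from an 800 uM solution, and hydrolysis was followed at 480 nm.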
Pf growth 96h – P. falciparum growth inhibition at 96 hours | P. falciparum luciferase reporter growth, 96 h | Potency, µM (titrated, usually from 28.7 µM), without a hit: top-dose activity change, negative = inhibition, actives largely listed as inhibitors | 320,000 tested, 6.9% active | AID 504834
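Luminescence readout: decreased luciferase signal marks inhibited growth of reporter-expressing P. falciparum in infected red cells (2% hematocrit, 0.05% parasitemia final), exposed to compound two generations (96 h, 37 C, 5% CO2).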
AmpC detergent – inhibitors of E. coli AmpC beta-lactamase with detergent; AmpC hydrolysis of nitrocefin, absorbance 480 nm, 0.01% Triton; Potency, µM (titrated, usually from 114 µM), for the others: at the highest dose activity change, negative = inhibition, hits mostly inhibitors; 370,000 tested, 0.041% active; P00811; AID 485294;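 also: 0% = no-compound wells and -100% = no-enzyme wells; nearly all actives have a fitted effect of over 25% in size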
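AmpC (5.3 nM in the dispensed reagent) in 20 mM phosphate pH 7.0 with 0.01% (detergent screen) or 0.0001% Triton X-100 was preincubated with compounds for 15 min at room temperature. Nitrocefin was then added from an 800 uM solution, and hydrolysis was followed at 480 nm.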
AMA1 RON2 block – inhibitors of Plasmodium falciparum AMA1-RON2 interaction; AID 720542; Potency, µM (doses to about 58.2 µM), for the others: at the top dose activity change, negative = inhibition, usual class: inhibitors; AlphaScreen AMA1-biotinylated RON2 peptide binding; 360,000 tested, 0.2% active;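 also: 0% = vehicle wells and -100% = peptide control; nearly all actives have a fitted effect of over 45% in size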
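AMA1 (3D7) with his tag at 25 nM final met compounds first, then biotinylated RON2 peptide at 25 nM; detection used donor plus acceptor beads, 10 µg/mL apiece, read by AlphaScreen after 30 min at room temperature.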
* hit, by the source's call; ? = inconclusive; nt = no result given; [ ] = remark or other dose. This is a sample that favours compounds with a hit; in the whole collection about 11% have one here. Calls follow the shape of the dose curve; as a rule, active = well fitted curve in the direction sought with a large enough effect; inconclusive = small, poorly fitted or top-dose-only effect, or another doubt; inactive = no such curve, though single readings can be large; an effect the other way counts as inactive or inconclusive. Unless noted, % is scaled to controls: 0 for no effect and ±100 for the full control effect; potency is read from the fitted curve at half-maximal effect.

SMILES | HCV inhibitor | Pf growth 48h | AmpC inh no detg | Pf growth 96h | AmpC detergent | AMA1 RON2 block
Cc1cccc(-c2nc(CCNC(=O)COc3ccccc3)cs2)c1 | nt | nt | nt | nt | 3% | nt
Cc1cccc(-n2nnc(-c3nc(-c4cccs4)no3)c2N)c1 | nt | nt | nt | nt | -2% | nt
CN(CCc1ccccc1)C(=O)c1ccc(NC(=O)Cc2ccc(NC(=O)C3CCCN(C(=O)CCc4ccccc4)C3)cc2)cc1 (stereo not drawn) | 0.56µM* | nt | nt | nt | nt | -5%
Cn1c(-c2ccc(C#N)cc2)c(C#Cc2ccccc2)c2ccccc21 | 22µM* | nt | nt | nt | nt | 263%
Cc1cc(N2CCOCC2)ccc1/C=C1\NC(=O)N(Cc2ccccc2F)C1=O | 4µM* | -9% | -8% | -1% | -7% | -3%
CCOC(=O)C1CCCN(C(=O)C2CCN(c3nnc(C)c4c(C)n(-c5ccccc5)nc34)CC2)C1 (stereo not drawn) | nt | nt | nt | nt | -6% | nt
C=C(C)CN(CC)c1nc(N)c2c(N)nc3c(c2c1C#N)CC(=O)N3C12CC3CC(CC(C3)C1)C2 | 4µM* | nt | -21% | 0.93µM* | ? | -16%
O=C(Nc1cc(S(=O)(=O)N2CCOCC2)ccc1N1CCOCC1)c1ccccc1Cl | -15% | nt | 47% | nt | nt | -5%
Cc1ccc2nc3c(c(Nc4ccc(C)c(C)c4)c2c1)CCC3 | nt | nt | nt | nt | -5% | nt
O=C(CN1CCN(S(=O)(=O)c2ccc3ccccc3c2)CC1)N1CCc2ccccc2C1 | ? | -1% | 34% | ? | ? | -2%
CCN(Cc1nc2ccccc2c(=O)[nH]1)C(=O)c1cccc(OCc2c(C)noc2C)c1 | ? | 6.6µM* | -5% | ? | -11% | -5%
COc1cccc(OC(=O)CSc2nnc(-c3ccccc3OC)o2)c1 | nt | nt | nt | nt | -2% | nt
COc1ccc(-c2noc(N(C)CC(=O)Nc3cccc(C(F)(F)F)c3)n2)cc1 | 11µM* | 80% | 9% | 6% | 6% | 9%
CCN1CCN(Cc2c(O)ccc3oc(C)c(C(=O)Nc4cccc(C(F)(F)F)c4)c23)CC1 | nt | nt | nt | nt | 9% | nt
CCOC(=O)C1(CCOc2ccccc2)CCN(Cc2cccc(F)c2)CC1 | ? | 0% | 27% | ? | 5% | 0%
CCOc1ccc(C(C)=O)cc1CN1C(=O)NC2(CCCCCCC2)C1=O | -21% | 12µM* | -6% | ? | 4% | -12%
COc1ccc(Cl)cc1NC(=O)C(C)n1c(=O)cc(C(F)(F)F)c2c(C)nn(C)c21 (stereo not drawn) | nt | nt | nt | nt | -5% | nt
Cc1ccccc1-c1cc(C(=O)NCc2ccc(OC(F)(F)F)cc2)nn1CC1CC(c2cccc([N+](=O)[O-])c2)=NO1 (stereo not drawn) | ? | nt | -27% | nt | nt | -10%
CC(=O)NC(c1ccccc1)c1nc(-c2ccc(S(C)(=O)=O)cc2)cs1 (stereo not drawn) | nt | nt | nt | nt | nt | -4%
COc1ccccc1N1CCN(C(=O)c2nn(-c3ccccc3OC)c(=O)c3ccccc23)CC1 | -8% | 9.3µM* | 132% | ? | 2% | -7%
CC(=NNC1=NCCN1)c1cn(C2=NCCN2)nc1C | nt | nt | nt | nt | nt | 41%
OCC1(Cc2cccc(Cl)c2)CCCN(Cc2cn[nH]c2C2CCCCC2)C1 (stereo not drawn) | -1% | 12µM* | 67% | 8% | 2% | ?
COC(=O)[C@@H](NC(=O)c1cc(COc2cncc(Cl)c2)on1)c1ccccc1 | nt | 10% | 23% | -9% | 3% | -9%
CCC(=O)Nc1ccccc1-c1nc2ccccc2n(Cc2cccc(Br)c2)c1=O | nt | nt | nt | nt | -4% | nt
COc1ccccc1NC(=S)N(Cc1ccco1)Cc1cc2ccc(C)c(C)c2[nH]c1=O | ? | 12µM* | -12% | 150% | -10% | -15%
SMILES | HCV inhibitor | Pf growth 48h | AmpC inh no detg | Pf growth 96h | AmpC detergent | AMA1 RON2 block
CCOC(=O)c1ccc(Nc2ncnc3ccccc23)cc1 | -22% | 2% | -36% | 288% | 0% | 0%
Cn1cc(CN2CCN(c3ncccn3)CC2)c(-c2cccc(Cl)c2)n1 | 7% | -20% | 158% | 6% | -2% | -18%
CC(C)(O)CCc1c(-c2ccc(O)cc2O)oc2c3c(cc(O)c2c1=O)OC(C)(C)C=C3 | 13µM* | nt | nt | nt | nt | -9%
O=C(NC(=S)NCc1ccccc1)c1cccnc1 | 1% | 21% | -6% | ? | 2% | -15%
O=C(c1cn(Cc2ccccc2)nc1-c1cccnc1)N1CCc2ccccc2C1 | -6% | ? | 29% | 13µM* | 2% | -4%
Cn1cc(CN2CCC(C(O)c3cccs3)CC2)c(-c2cccc(Cl)c2)n1 (stereo not drawn) | 23% | 9.3µM* | 63% | ? | -6% | 37%
Cc1ccc2scc(N3CCCCC3C)c(=O)c2c1 (stereo not drawn) | nt | nt | nt | nt | 1% | nt
COc1ccc(-c2noc(-c3ccco3)n2)cc1OC | 11µM* | 199% | nt | ? | ? | 14%
CCOc1ccc(C(=O)NC(=S)NCc2cccnc2)cc1 | 17% | 30% | -18% | 10µM* | ? | 2%
Cc1ccc(N(Cc2cc3ccccc3[nH]c2=O)C(=O)c2cccs2)cc1C | ? | 12µM* | -47% | ? | 1% | -2%
COCCNC(=O)Cn1c(-c2cccs2)cc2cc(Cl)ccc21 | nt | nt | nt | nt | 0% | nt
O=C(Cn1c(=O)sc2ccccc21)NCc1ccccn1 | 5% | 27% | 45µM* | ? | ? | 14%
CCOc1ccccc1C1CC(=O)Nc2c1c(=O)n(C)c1ncnn21 (stereo not drawn) | nt | nt | nt | nt | 0% | nt
O=c1[nH]c(/C=C2\C=Nc3ccccc32)c(O)n1Cc1ccccc1F | 4.5µM* | ? | -33% | -22% | 10% | -3%
Cc1ccc2[nH]c(=O)c(-c3noc(CC(C)C)n3)cc2c1 | 2% | 9.3µM* | -22% | 5.2µM* | 2% | -7%
Clc1cccc(-c2ccc(C=Nc3ccc(N4CCOCC4)cc3)o2)c1 | 29% | 4% | -6% | 10µM* | ? | ?
CN1CCN(CC(=O)Nc2c(C(=O)c3ccccc3)oc3ccccc23)CC1 | 11µM* | ? | 103% | -68% | -1% | -6%
Cc1ccnc(NC(=O)Cc2ccc(-c3ccccc3)cc2)c1 | 4µM* | 8% | -52% | 255% | -3% | -8%
CC(C)=CCc1c2c(c3occ(-c4ccc(O)c(O)c4)c(=O)c3c1O)C=CC(C)(C)O2 | ? | nt | nt | nt | nt | -21%
COc1ccc(N2C3=C(C(=O)CC(C)(C)C3)C(c3cnn(C)c3)C3=C2CC(C)(C)CC3=O)cc1 | 15% | 7.4µM* | 70% | 4.1µM* | 1% | -2%
Cc1cc(C)cc(OCC(=O)N2N=C(C(F)(F)F)CC2(O)C(C)(C)C)c1 (stereo not drawn) | -5% | ? | -26% | ? | -13% | 2%
COc1cccc(Nc2nnc(SCC(=O)Nc3sccc3C(N)=O)s2)c1 | ? | ? | -44% | ? | 3% | 35%
